Source: PubChem BioAssay
Only a selection was taken, and hits are over-represented in it overall.
Ecoli WT expand – blocks growth of wild type E. coli BW25113; OD600 absorbance; growth inhibition, % at 100 µM; 98,000 compounds, 0.15% hits; AID 710;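 active = growth inhibition above about 50% at one test dose, limit read from the data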;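 also: growth measured after 20 h incubation at 37 °C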
Cav32 inh – human Cav3.2 channel inhibition, primary screen; Cav3.2-expressing cells, Fluo-4 calcium fluorescence FDSS; stronger effect = lower value; O95180; 100,000 compounds, 4% hits; B-score at 10 µM;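 active = single-dose well whose peak fluorescence ratio is a statistical outlier from its plate by either plate-standardised score or position-corrected B-score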
CD11b adhes inh – inhibitors of human CD11b/CD18 binding to fibrinogen; K562 CD11b/CD18 adhesion to fibrinogen, ATPlite luminescence; Mn2+ added to activate the integrin; 93,000 compounds, 0.54% hits; inhibition, % at 10 µM; P05107+P11215;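 active = primary inhibition of 50% or more at 10 µM, then 40% or more on retest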
Target sequence (P05107 whole entry, looked up, other chains not shown): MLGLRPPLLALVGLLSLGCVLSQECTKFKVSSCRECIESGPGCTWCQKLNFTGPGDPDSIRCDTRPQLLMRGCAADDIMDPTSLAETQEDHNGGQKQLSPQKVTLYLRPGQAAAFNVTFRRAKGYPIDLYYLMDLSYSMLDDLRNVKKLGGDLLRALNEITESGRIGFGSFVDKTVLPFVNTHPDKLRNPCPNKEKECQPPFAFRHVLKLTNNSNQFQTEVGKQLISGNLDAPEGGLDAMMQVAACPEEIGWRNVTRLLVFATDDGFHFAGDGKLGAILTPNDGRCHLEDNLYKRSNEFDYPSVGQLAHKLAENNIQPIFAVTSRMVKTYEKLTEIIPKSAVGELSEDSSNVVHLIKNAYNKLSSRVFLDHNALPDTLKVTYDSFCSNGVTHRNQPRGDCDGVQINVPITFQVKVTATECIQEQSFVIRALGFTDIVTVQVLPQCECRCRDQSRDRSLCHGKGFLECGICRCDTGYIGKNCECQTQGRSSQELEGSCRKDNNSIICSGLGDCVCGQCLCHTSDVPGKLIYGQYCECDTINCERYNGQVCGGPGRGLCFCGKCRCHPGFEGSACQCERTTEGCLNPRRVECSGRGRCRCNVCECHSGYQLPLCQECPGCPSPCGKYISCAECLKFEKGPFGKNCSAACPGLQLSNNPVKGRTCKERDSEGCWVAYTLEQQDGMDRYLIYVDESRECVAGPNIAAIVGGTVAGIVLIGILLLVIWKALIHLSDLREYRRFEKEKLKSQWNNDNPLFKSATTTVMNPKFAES
Mac1 fbg enh – increases human CD11b/CD18 adhesion to fibrinogen. P05107+P11215. K562 CD11b/CD18 adhesion to fibrinogen, ATPlite luminescence. activation, % at 10 µM. 93,000 compounds, 0.07% hits. AID 1499;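 active = 10 µM primary screen giving 50% or more activity, confirmed by 40% or more on retest at that dose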
* marks the source's active call; other numbers are inactive results; · = no result given.

SMILES	Ecoli WT expand	Cav32 inh	CD11b adhes inh	Mac1 fbg enh
CCOC(=O)CC(=O)CSc1ccc2nnc(-c3ccccc3)n2n1	3.0	0.981	-6.0	1.9
O=C(NCc1ccc2c(c1)OCO2)C1CC(c2ccc(Cl)cc2)=NO1 (centres undefined)	2.0	-5.58*	16.5	-5.6
c1csc(C2Nc3cccc4cccc(c34)N2)c1	-6.0	-1.3	-14.0	1.1
CCCC(=O)Nc1cc(C)c(NC(=O)Cc2ccccc2)cn1	5.0	0.573	-6.2	-1.9
Cc1ccc(C2N(C)c3ccccc3-c3nc4ccccc4n32)o1 (centres undefined)	-19.0	-5.37*	23.0	-4.8
CCN1/C(=C(\O)c2ccccc2)C(=O)c2ccccc2S1(=O)=O	12.0	-3.84*	-20.3	-2.6
N#Cc1nc(COc2ccccc2)oc1N1CCCCC1	-2.0	-5.96*	-3.2	-4.9
Cc1ccc(Cn2c(C3CCCN3c3nc(-c4cc(Cl)c(N)c(Cl)c4)cs3)nc3cc(Cl)c(Cl)cc32)cc1 (centres undefined)	·	0.946	·	·
Cc1c(C(=O)O)sc(=S)n1-c1ccccc1	-2.0	0.106	11.5	-1.2
Cc1ccc(C(C)NC(=O)C2CCCO2)cc1C (centres undefined)	7.0	-5.39*	-15.1	-1.9
Cc1cc(/C=C(\C#N)C(=O)NCc2cccs2)c(C)n1-c1ccccc1F	-4.0	-4.76*	3.6	-4.4
CCc1ccc2ncc(S(=O)(=O)c3ccc(C)c(C)c3)c(N3CCCC3)c2c1	·	·	73.0	-9.5
COCCn1c(=NC(=O)CSCC(=O)NC2CCCCC2)sc2cc(OC)ccc21	-8.0	-0.406	-20.0	-3.9
CCn1cc(Cl)c(C(=O)N2N=C3/C(=C/c4cccs4)CCCC3C2c2cccs2)n1 (centres undefined)	·	-5.61*	·	·
CC(=O)c1cccc(NC(=O)COc2cc3oc(=O)c(CC(C)O)c(C)c3cc2Cl)c1 (centres undefined)	·	·	27.3	-1.6
Cc1ccc2cc(CN(Cc3ccco3)C(=O)c3ccccc3)c(=O)[nH]c2c1C	-1.0	0.0147	-21.3	-1.7
Cn1c(CSc2nc3ccc(Br)cc3[nH]2)nc2ccccc21	-4.0	-0.0345	-0.6	-0.2
CCCOc1ccc(C(=O)NNC(=S)NC(C)=O)cc1	88.0*	1.17	·	·
C/C=C1\COC(C(=O)NCc2ccncc2)(C(F)(F)F)C=C1C=C1CCCCC1 (centres undefined)	·	-2.58	·	·
Cc1ccccc1NC(C)C(=O)N/N=C/c1ccccc1OCc1cccc(Br)c1 (centres undefined)	-24.0	-6.38*	4.5	-0.2
N#Cc1c(Cl)nc(SCc2ccccc2)nc1-c1ccccc1	12.0	-3.08	74.4*	-10.0
CC(C)(C)n1nc2c(c1NC(=O)COc1ccc(Cl)cc1)CSC2	6.0	-4.41*	-19.1	3.9
Cn1c(N)c(C(=O)c2ccccc2)c(=O)n(C)c1=O	-4.0	-0.733	0.9	0.5
O=C(Cc1ccc(NS(=O)(=O)c2ccc(F)cc2)cc1)NCc1ccccc1	7.0	-5.19*	16.6	0.4
COc1ccc(C2C(C#N)=C(N)Oc3cc4c(cc32)OCO4)cc1 (centres undefined)	0.0	-4.04*	-23.1	6.4
SMILES	Ecoli WT expand	Cav32 inh	CD11b adhes inh	Mac1 fbg enh
O=C(c1ccc(Br)cc1)c1cc([N+](=O)[O-])ccc1N1CCCCC1	-9.0	-3.63*	·	·
CC(C)N(C(=O)CSc1nnc(-c2cc3ccccc3cc2O)n1Cc1ccco1)C(C)C	-14.0	-6.63*	21.6	4.4
CS(=O)(=O)N(CC(=O)Nc1cc(Cl)ccc1Cl)c1ccccc1Cl	-12.0	-4.67*	-6.9	-2.1
CC1=CC(C)(C)N2C(=O)C3(C(C#N)=C(N)Oc4cc(O)ccc43)c3c(C)c(C)cc1c32 (centres undefined)	0.0	-4.05*	1.5	6.2
COc1ccc(OCc2nc(C#N)c(N3CCN(c4ccc(OC)cc4)CC3)o2)cc1	-35.0	-4.48*	·	·
CC1C(c2ccccc2)N(C)C(c2ccccc2)CC1(O)c1ccccc1 (centres undefined)	0.0	-6.79*	11.1	-2.5
Cc1ccc(OCCn2cc(Br)c(=O)[nH]c2=O)cc1	-7.0	-0.016	-12.1	0.4
COc1ccc(-n2c(SCC(=O)Nc3nccs3)nnc2-c2ccoc2C)cc1	-14.0	-1.49	5.5	-2.7
C=C1CCN(c2ccc(C(=O)NCCC)cc2[N+](=O)[O-])CC1	·	0.271	·	·
Cc1ccccc1OCCCSc1nc2ccccc2[nH]1	·	·	103.8	-10.9
O=C(CSc1nccn1-c1cccc(Cl)c1)Nc1ccc2c(c1)OCCO2	-10.0	-3.68*	-14.2	-0.1
Cc1cc(NC(=O)CCC(=O)N(Cc2cccs2)C(C(=O)NC2CCCC2)c2ccccc2)no1 (centres undefined)	·	-8.73*	·	·
CCOC(=O)C1CCCN(C(=S)Nc2ccc(C)cc2C)C1 (centres undefined)	-6.0	0.544	4.7	-1.5
O=C(NCc1ccc(Cl)cc1)C(=O)NCC1OCCN1C(=O)c1cccs1 (centres undefined)	·	·	-11.7	5.4
CC12CCC(C/C1=N\N=C1\NC(=O)/C(=C\c3ccc(Cl)cc3)S1)C2(C)C (centres undefined)	·	·	96.0	-10.6
Cc1ccc(C)c(N(C(=O)Cc2cccs2)C(C(=O)NC2CCCC2)c2ccc(C)o2)c1 (centres undefined)	0.0	0.0164	-8.9	-0.4
COc1ccc(OCC(=O)N/N=C(/C)Cc2ccccc2)cc1	·	·	-18.9	1.3
COc1ccc(-c2ccc(C#N)c(SCC(=O)OCc3ccccc3)n2)cc1OC	-14.0	-0.435	4.1	-5.0
Cc1cccc(NC(=O)Cn2c([N+](=O)[O-])cnc2C)c1C	·	·	-1.8	5.7
O/N=C1/CCc2nonc2/C1=N/O	52.0*	-0.00884	4.8	9.0
CCOC(=O)CSc1nc(C)c2ccc(C)cc2n1	·	-0.667	·	·
Cc1ccc(C(=O)COC(=O)C2C3C=CC(C3)C2C(=O)OCC(=O)c2ccc(C)c(C)c2)cc1C (centres undefined)	-11.0	-5.08*	3.8	-3.6
CCCCOc1ccccc1NC(=O)c1ccco1	-1.0	-4.46*	-9.8	0.0
Fc1ccc(C2C3=C(Nc4ncnn42)c2ccccc2OC3c2ccncc2)cc1 (centres undefined)	-2.0	-2.03	-2.9	-1.0
COC(=O)Nc1ccc(S(=O)(=O)N2CCCc3ccccc32)cc1	-3.0	-6.13*	9.0	-1.2
SMILES	Ecoli WT expand	Cav32 inh	CD11b adhes inh	Mac1 fbg enh
Cc1ccc(CNC(=O)CCc2nc(-c3cccs3)no2)cc1	6.0	-5.15*	-2.9	5.3
COc1ccc(OCCSc2nnc(CC(=O)Nc3cccc(Cl)c3Cl)n2C)cc1	19.0	-4.04*	16.2	-3.5
CCN(CC(=O)Nc1c(C(=O)OC)[nH]c2ccc(C)cc12)c1ccc2c(c1)OCO2	0.0	0.418	5.0	2.1
N#Cc1c(NC(=O)c2ccc(Cn3cc(Br)cn3)o2)sc2c1CCCCC2	-18.0	-4.11	·	·
COc1ccc(CNC(=O)C/C(C)=N/NC(=O)C(c2ccccc2)c2ccccc2)cc1	4.0	-4.25*	-3.3	0.6
CC(C)CN1CN(Cc2ccco2)CNC1=S	·	·	0.6	2.9
Cc1onc(-c2ccccc2)c1C(=O)N1CCN(C)CC1	-3.0	-0.0318	1.7	-1.8
CC(C)CN(CC(C)C)S(=O)(=O)N1CCC(C(=O)NCc2ccccn2)CC1	-2.0	-0.0514	·	·
C=CCc1ccc(OCC(O)CN2CCC(Cc3ccccc3)CC2)c(OC)c1 (centres undefined)	18.0	-4.03*	29.6	-5.2
COc1ccc(C2C=C(c3ccc(Br)s3)Nc3ncnn32)cc1OC (centres undefined)	-10.0	-8.74*	-5.1	5.4
